The source of these data is the supplement of paper PMC11732987, “Enantioselective OTUD7B fragment discovery through chemoproteomics screening and high-throughput optimisation” (Communications Chemistry, 2025).

Holding throughout (assay): log2 ratio of Biotin-Ahx-Ub-VS probe labelling (fragment/DMSO); higher = less target engagement (more negative = stronger competition), active = hit call of the paper (q ≤ 0.05, log2 ratio ≤ -1)
Settings in all cases: compound concentration: 200 uM; treatment time: 3 h

The target of test [1] is T1, USP42 (UniProt Q9H9J4).
T1 sequence (whole entry): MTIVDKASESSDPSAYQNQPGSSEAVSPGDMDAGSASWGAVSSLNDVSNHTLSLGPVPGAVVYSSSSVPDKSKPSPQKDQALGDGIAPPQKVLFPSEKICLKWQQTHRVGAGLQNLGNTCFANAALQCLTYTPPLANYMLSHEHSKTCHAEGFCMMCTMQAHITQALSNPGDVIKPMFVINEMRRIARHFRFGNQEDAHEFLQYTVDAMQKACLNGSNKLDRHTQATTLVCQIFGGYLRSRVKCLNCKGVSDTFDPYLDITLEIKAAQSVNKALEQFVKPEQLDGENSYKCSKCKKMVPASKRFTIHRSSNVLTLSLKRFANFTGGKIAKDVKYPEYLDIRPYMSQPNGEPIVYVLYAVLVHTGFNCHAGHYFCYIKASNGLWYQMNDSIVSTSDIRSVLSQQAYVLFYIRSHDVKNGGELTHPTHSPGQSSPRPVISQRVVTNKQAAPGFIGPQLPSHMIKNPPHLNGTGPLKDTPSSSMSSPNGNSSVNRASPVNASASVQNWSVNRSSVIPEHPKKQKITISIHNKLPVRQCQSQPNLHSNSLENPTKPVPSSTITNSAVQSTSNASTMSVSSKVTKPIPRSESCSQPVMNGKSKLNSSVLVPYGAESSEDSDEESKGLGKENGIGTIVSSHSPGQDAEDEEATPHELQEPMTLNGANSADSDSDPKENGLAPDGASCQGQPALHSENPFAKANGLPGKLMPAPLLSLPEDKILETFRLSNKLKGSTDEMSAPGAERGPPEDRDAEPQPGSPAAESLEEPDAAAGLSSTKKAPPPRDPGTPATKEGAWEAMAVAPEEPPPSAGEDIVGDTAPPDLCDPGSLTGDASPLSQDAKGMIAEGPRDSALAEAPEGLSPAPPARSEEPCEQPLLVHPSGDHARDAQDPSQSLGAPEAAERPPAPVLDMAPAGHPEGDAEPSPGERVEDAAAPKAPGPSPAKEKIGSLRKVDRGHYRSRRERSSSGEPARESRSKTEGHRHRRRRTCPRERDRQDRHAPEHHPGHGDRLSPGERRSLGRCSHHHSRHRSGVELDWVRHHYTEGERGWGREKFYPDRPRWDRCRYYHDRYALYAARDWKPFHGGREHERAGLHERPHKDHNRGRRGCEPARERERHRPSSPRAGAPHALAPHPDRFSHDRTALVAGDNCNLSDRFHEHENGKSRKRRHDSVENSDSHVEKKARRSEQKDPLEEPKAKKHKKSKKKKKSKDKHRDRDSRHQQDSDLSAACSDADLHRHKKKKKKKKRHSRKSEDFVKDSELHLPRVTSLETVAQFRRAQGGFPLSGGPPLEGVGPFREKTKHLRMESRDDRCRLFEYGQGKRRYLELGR
The procedure, abridged:
(§1)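 Labelled DUBs from HEK293T lysate were NeutrAvidin-enriched, digested with LysC and trypsin, and run by diaPASEF LC-MS/MS. Before that, each 495 µg sample in Tris/CHAPS/IGEPAL buffer with protease inhibitors was treated in triplicate with fragment at 200 µM or vehicle for 3 h, then with Biotin-Ahx-Ub-VS at 0.5 µM final for 1 h. Values are average log2 ratios of fragment over vehicle by unpaired t-test, based on global-median-normalised Spectronaut label-free quantities from proteins with ≥2 unique peptides.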

In test [2] the target is USP46 (UniProt P62068). The method, boiled down: as §1
Chain of USP46 (P62068 whole entry): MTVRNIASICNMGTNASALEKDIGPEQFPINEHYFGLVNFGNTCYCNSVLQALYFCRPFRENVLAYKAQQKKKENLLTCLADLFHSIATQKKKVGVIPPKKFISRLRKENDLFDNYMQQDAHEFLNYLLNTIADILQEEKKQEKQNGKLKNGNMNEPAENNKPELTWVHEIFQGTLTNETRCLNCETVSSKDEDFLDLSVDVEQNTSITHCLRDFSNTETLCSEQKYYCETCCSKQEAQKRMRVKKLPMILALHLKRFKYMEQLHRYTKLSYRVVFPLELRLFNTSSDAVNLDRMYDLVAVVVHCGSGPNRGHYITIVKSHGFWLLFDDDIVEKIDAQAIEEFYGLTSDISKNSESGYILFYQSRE
In test [3] the target is T2, USP47 (UniProt Q96K76).
T2 sequence (whole entry): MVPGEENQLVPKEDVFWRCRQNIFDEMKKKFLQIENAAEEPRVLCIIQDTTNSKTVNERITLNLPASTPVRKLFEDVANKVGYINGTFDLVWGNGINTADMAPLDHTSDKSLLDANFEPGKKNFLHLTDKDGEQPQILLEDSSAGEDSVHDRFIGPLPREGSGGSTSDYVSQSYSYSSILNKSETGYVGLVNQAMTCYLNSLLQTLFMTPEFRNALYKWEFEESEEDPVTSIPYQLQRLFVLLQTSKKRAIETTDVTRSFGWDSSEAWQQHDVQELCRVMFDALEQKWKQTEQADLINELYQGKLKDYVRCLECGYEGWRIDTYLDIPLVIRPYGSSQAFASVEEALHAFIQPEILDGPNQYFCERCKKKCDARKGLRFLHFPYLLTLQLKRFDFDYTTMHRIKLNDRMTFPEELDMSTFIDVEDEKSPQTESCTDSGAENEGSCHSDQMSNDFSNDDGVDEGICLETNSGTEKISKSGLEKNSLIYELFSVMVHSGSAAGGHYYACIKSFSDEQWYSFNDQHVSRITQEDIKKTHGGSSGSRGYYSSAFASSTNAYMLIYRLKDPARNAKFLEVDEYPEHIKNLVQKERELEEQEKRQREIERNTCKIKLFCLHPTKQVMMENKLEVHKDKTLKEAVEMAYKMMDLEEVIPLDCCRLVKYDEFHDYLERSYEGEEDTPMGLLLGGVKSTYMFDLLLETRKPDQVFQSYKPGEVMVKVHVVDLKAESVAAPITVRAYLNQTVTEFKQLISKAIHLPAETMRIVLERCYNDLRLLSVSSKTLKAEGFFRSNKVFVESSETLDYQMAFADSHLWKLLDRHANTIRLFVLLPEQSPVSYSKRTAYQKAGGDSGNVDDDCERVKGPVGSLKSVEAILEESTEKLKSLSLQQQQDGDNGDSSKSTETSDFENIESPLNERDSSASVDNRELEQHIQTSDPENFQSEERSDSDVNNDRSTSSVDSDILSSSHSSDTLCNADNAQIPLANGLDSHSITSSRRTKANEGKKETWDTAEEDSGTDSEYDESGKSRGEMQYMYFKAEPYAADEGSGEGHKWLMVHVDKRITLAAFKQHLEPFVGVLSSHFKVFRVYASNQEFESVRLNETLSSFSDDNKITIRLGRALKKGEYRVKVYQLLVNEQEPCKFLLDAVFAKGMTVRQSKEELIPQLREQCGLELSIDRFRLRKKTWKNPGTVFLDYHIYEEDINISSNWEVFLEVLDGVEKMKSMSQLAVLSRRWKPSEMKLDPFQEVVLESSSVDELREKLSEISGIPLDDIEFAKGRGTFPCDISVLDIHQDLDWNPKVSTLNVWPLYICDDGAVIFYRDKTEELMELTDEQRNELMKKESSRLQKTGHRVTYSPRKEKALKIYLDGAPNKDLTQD
The method, boiled down:
as §1

Test [4] has as its target T3, USP48 (UniProt Q86UV5).
T3 sequence (whole entry): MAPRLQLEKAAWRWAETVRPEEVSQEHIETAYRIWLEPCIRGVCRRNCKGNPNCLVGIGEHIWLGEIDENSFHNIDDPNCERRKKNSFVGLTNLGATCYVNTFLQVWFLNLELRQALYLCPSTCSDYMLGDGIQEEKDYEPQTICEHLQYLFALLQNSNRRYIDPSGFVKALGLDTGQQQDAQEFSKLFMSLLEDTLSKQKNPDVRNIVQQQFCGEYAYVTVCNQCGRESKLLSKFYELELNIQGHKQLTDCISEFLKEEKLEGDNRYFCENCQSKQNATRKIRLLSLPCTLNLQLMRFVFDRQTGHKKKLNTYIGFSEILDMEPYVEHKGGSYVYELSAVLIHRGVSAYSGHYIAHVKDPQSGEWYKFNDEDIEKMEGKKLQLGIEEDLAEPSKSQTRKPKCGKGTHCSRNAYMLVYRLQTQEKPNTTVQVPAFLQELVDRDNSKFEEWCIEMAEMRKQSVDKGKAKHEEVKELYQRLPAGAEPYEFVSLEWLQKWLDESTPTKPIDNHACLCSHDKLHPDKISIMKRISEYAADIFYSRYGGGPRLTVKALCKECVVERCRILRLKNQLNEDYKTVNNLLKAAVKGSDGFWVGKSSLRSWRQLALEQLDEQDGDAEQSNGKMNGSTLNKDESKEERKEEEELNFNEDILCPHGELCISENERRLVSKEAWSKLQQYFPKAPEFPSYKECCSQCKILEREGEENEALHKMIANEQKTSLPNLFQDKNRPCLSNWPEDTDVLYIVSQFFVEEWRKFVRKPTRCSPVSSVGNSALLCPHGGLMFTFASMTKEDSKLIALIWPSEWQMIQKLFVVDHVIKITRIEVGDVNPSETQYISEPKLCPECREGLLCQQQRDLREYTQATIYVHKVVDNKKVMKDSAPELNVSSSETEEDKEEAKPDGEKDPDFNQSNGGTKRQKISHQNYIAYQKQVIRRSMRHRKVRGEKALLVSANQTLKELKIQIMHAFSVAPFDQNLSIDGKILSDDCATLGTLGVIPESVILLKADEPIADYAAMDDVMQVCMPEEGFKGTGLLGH
The method, boiled down:
as §1

Test [5] concerns the target T4, USP5 (UniProt P45974).
T4 sequence (whole entry): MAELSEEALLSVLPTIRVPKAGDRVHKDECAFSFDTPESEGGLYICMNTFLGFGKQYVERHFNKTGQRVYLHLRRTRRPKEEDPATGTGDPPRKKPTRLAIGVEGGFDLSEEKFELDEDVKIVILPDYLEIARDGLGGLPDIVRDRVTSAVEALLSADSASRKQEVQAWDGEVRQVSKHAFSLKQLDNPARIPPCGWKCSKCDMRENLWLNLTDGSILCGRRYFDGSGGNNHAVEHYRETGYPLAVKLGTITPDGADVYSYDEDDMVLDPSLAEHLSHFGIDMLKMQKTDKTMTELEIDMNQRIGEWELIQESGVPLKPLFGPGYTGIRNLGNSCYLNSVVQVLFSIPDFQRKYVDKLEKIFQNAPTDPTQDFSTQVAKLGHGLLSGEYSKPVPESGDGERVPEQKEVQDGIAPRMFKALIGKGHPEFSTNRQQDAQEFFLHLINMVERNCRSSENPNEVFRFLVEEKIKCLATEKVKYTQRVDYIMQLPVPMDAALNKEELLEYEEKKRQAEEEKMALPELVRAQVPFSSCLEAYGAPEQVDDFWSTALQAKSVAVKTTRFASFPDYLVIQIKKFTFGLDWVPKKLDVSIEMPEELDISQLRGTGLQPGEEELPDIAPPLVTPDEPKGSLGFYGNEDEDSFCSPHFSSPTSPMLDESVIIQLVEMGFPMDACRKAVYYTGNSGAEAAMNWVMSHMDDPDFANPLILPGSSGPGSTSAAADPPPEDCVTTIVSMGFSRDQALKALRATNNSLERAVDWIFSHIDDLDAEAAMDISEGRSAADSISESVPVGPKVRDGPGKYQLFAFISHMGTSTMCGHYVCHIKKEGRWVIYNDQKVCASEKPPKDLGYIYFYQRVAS
The method, boiled down:
as §1

In test [6] the target is USP54 (UniProt Q70EL1). The procedure, abridged: as §1
Chain of USP54 (Q70EL1 whole entry): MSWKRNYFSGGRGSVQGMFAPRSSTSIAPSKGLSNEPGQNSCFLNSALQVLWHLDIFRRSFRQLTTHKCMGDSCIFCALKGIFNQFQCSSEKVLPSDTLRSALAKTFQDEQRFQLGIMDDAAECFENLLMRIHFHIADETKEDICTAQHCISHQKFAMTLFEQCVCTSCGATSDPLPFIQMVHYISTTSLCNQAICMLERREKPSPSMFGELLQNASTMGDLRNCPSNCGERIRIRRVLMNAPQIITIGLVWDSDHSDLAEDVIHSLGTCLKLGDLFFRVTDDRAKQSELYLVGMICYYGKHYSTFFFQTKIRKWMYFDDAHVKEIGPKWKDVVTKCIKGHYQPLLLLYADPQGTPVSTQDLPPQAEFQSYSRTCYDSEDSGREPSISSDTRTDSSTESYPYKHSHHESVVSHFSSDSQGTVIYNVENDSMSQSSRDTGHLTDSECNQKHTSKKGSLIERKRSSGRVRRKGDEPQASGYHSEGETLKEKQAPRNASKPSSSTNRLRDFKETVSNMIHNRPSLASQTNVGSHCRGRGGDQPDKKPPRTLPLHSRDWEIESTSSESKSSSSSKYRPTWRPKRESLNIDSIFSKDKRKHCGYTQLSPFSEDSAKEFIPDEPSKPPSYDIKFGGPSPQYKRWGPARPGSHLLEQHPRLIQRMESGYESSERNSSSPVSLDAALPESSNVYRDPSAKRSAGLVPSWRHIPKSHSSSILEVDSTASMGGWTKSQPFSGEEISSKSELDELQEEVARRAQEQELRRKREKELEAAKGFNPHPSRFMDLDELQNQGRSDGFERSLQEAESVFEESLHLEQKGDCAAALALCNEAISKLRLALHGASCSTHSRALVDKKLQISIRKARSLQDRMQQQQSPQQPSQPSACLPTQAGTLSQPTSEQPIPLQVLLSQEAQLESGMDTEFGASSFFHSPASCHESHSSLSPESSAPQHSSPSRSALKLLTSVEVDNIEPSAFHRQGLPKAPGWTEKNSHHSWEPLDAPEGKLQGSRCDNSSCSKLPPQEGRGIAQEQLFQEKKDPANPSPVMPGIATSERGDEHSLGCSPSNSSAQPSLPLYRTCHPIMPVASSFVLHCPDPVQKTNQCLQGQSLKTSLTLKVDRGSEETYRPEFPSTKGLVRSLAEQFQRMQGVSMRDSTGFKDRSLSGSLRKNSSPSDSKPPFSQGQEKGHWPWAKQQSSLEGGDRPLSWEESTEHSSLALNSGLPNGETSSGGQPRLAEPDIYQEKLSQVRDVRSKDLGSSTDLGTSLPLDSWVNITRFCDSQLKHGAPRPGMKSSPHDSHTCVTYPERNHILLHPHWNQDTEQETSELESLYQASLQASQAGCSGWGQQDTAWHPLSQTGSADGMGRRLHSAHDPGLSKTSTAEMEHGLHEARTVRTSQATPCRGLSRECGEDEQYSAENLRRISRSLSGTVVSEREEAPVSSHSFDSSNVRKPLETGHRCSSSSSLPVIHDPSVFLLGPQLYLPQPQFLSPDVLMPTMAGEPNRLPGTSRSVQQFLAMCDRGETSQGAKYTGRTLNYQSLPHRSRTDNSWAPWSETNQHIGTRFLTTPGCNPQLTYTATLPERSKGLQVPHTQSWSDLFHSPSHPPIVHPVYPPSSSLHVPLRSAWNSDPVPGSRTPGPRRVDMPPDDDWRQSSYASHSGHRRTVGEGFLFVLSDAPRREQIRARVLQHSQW
Test [7] deals with USP7 (UniProt Q93009). The method, boiled down:
as §1

Test [8] has as its target T5, USP8 (UniProt P40818).
T5 sequence (whole entry): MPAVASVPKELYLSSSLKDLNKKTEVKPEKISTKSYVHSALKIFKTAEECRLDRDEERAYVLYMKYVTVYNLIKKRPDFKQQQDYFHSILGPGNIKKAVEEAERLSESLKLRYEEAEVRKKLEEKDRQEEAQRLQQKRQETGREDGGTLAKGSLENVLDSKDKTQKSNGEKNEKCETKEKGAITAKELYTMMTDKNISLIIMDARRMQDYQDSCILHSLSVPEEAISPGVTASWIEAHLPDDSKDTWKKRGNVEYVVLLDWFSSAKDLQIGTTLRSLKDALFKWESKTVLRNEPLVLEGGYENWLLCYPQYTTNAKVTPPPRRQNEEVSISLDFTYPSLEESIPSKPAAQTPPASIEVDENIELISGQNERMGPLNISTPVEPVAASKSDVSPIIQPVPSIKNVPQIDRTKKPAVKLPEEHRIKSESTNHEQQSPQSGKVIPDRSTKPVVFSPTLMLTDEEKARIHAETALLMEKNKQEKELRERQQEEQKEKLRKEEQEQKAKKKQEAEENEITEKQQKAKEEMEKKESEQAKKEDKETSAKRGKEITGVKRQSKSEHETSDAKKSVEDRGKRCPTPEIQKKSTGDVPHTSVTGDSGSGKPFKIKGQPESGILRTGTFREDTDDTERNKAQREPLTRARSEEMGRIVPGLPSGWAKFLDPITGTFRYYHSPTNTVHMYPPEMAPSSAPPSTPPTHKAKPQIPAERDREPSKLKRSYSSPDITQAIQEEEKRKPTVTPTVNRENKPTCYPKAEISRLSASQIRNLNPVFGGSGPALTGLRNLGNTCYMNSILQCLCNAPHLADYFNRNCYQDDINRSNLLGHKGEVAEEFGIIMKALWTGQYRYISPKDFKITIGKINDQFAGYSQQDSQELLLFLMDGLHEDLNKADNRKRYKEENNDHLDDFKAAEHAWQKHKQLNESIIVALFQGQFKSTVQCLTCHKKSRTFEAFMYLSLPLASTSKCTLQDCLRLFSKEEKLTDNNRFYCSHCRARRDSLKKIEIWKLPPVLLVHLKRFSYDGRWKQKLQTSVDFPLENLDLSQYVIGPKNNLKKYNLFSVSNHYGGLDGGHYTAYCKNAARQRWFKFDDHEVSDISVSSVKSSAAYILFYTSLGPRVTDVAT
The method, boiled down:
as §1

In test [9] the target is USP9X (UniProt Q93008). The procedure, abridged: as §1
Chain of USP9X (Q93008 whole entry): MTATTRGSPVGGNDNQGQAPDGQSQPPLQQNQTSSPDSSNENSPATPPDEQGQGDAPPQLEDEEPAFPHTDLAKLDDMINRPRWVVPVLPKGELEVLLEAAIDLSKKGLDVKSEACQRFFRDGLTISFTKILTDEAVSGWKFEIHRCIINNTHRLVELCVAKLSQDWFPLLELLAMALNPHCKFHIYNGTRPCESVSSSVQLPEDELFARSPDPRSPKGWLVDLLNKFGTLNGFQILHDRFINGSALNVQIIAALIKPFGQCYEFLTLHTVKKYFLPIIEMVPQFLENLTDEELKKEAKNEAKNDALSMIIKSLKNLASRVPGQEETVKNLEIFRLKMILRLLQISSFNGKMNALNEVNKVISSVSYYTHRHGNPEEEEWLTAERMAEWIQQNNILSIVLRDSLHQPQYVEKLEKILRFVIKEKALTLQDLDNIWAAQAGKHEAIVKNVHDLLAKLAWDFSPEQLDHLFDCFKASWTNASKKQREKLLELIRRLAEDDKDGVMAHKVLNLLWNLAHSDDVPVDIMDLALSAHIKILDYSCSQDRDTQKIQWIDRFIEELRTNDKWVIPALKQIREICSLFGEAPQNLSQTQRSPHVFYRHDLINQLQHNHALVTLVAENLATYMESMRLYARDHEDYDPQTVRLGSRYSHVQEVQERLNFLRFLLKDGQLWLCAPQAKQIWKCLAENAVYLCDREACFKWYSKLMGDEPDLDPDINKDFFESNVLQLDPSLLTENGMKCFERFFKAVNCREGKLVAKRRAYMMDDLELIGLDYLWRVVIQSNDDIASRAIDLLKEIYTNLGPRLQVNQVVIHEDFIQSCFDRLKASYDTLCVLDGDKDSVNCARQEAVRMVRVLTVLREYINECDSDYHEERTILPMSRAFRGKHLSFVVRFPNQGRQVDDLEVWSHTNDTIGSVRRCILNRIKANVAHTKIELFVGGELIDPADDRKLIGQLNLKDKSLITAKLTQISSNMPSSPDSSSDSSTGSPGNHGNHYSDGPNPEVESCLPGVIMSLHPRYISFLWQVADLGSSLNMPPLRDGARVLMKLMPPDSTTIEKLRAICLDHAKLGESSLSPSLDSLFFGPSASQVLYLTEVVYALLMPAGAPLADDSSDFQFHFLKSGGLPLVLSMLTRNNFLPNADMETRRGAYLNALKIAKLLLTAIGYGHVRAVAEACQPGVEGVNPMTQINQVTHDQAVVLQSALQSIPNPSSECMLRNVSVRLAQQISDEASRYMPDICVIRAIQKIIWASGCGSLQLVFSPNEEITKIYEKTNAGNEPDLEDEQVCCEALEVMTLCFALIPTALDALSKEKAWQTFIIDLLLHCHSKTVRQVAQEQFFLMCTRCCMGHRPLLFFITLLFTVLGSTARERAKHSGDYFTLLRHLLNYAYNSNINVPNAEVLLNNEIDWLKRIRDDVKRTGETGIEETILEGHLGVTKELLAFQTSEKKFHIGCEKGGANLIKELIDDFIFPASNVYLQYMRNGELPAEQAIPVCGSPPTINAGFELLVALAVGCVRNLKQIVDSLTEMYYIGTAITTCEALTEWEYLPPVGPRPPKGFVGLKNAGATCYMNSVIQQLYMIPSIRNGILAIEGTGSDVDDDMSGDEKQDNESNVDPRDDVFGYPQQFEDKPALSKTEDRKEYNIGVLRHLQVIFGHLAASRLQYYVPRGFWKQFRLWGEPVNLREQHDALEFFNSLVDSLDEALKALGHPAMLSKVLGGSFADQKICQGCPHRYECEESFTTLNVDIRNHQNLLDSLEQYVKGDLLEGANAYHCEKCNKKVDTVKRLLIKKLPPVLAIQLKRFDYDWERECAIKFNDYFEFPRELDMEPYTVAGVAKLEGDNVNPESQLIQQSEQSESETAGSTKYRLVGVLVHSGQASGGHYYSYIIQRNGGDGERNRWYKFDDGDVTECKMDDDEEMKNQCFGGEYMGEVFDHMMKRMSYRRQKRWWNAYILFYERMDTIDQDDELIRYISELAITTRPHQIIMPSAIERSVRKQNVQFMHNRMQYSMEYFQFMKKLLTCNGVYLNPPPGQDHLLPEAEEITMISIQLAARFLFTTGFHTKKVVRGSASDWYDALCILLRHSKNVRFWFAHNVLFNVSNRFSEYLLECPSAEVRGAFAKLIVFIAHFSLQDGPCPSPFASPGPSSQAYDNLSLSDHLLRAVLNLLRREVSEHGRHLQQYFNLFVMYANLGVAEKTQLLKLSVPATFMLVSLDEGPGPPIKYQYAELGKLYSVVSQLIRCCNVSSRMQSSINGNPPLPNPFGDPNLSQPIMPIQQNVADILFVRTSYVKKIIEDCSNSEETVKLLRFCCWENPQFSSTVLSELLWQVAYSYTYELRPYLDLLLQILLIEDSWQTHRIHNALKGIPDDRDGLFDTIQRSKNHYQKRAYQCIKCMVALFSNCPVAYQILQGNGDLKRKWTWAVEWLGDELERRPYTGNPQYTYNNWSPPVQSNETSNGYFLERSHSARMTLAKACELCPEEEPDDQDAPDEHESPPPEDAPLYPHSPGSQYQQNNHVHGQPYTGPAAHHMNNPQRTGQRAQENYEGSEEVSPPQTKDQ
For test [10], the target named is UniProt O00487. The method, boiled down: as §1
Chain of UniProt O00487 (O00487 whole entry): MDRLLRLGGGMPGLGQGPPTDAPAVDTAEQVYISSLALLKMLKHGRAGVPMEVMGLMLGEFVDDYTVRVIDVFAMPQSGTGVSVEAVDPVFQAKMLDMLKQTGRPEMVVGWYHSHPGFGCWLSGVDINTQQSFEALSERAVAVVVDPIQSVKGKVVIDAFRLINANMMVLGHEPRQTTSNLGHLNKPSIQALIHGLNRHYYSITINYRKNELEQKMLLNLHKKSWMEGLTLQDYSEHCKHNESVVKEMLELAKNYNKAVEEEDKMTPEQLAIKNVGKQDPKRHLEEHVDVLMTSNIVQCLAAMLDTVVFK

A number with no mark means an inactive call.

With `O=C(CCl)Nc1ccc(F)cc1Cl`, the “log2 ratio of Biotin-Ahx-Ub-VS probe labelling” value is 0.367 in test [1]; -0.157 in test [2]; -1.41 (active) in test [3]; -0.144 in test [4]; -0.28 in [5]; 0.679 in test [6]. Besides, the “log2 ratio of Biotin-Ahx-Ub-VS probe labelling” value in test [7] is -0.395; in test [8] it was -0.165; in test [9], -0.538; in test [10], -0.0503.
